Assay outcomes deposited in PubChem BioAssay by Broad Institute.
The sample as a whole holds a higher share of hits than the screen did.
Tg IFNy HTS: inhibitors of Toxoplasma gondii growth with IFN-gamma; actives 3.8% (n = 69,000); Toxoplasma gondii growth in IFN-gamma-treated host cells; stronger effect = lower value; activity change, negative = inhibition, % (concentration not given with the values); in the data active = activity change below about -70%, passing the limit was not always enough;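 also: host cells are HeLa cells infected with Toxoplasma gondii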
The depositor's hits bear a star.

SMILES | Tg IFNy HTS
COCCN1C(=O)CCc2cc(NC(=O)c3ccc(C)cc3)ccc21 | -5
Cc1[nH]nc2ccc(-c3cncc(OC[C@@H](N)Cc4ccccc4)c3)cc12 | -78*
Cc1nn(CC(=O)N(C)C(C)Cc2ccccn2)cc1Cl (stereo not drawn) | -5
CCOC(=O)N1CCC2(CC1)OC(=O)C(C)=C2C(=O)NCC1CCCO1 (stereo not drawn) | -18
O=c1ccc(CCn2c(=O)oc3ccccc32)n[nH]1 | -8
C=CCn1c(SCC(=O)OCC)nc2sc3c(c2c1=O)CC(C)(C)OC3 | -7
CCOC(=O)N1CCN(C(=O)c2nc(-c3ccc(C)cc3)n3c2CCCCC3)CC1 | 29
COc1cccc(CN2CCC(O)(c3ccccc3C)C2)c1O (stereo not drawn) | 22
Cc1ccccc1NC(=O)Cn1ncc2c(N3CCN(c4ccccc4)CC3)ncnc21 | 94
CCC(=O)Nc1cccc(Oc2nc(Nc3ccc(N4CCN(C)CC4)cc3OC)ncc2Cl)c1 | -19
COc1ccccc1-n1cc(C(=O)NCC2(C)CC(C)=NO2)cn1 (stereo not drawn) | 2
O=C(c1cc2cccnc2n(Cc2ccccc2F)c1=O)N1CCCC1 | 68
Cc1c(C(C)NC(=O)c2ccc3nc(C(F)(F)F)[nH]c3c2)cnn1C (stereo not drawn) | 10
COc1ccccc1CNC(=O)c1c(O)c2cccnc2n(-c2ccc(F)cc2)c1=O | -74*
CCCC(=O)N1C[C@@H]2CN(c3cnccn3)CC[C@H]2C1 | 24
CC1CCN(S(=O)(=O)c2ccc3c(ccc(=O)n3CC(=O)NC(C)C)c2)CC1 | 1
CNC(=O)c1ccc(Nc2ncc(C(F)(F)F)c(NCc3nccnc3N(C)S(C)(=O)=O)n2)cc1 | -85*
CC[C@H](CC#N)OC(=O)N[C@@H](C)c1cccc(NC(=O)Nc2ccc(-c3cnco3)c(OC)c2)c1 | -82*
Cc1ccc(S(=O)(=O)N(C)C[C@H]2OCCCC[C@H](C)Oc3ccc(NC(=O)c4ccncc4)cc3C(=O)N([C@H](C)CO)C[C@@H]2C)cc1 | -8
CC1(C)CNC(=O)c2nc(C3OCCc4ccccc43)[nH]c2C1 (stereo not drawn) | -12
Cc1[nH]c2ccc(CNC(=O)C3CC(=O)N(Cc4ccccn4)C3)cc2c1C (stereo not drawn) | 5
Cc1nc(-c2ccc(F)cc2)sc1CCNC(=O)C(C)C | 397
COc1ccc(-c2ccc(NC(=O)c3cccnc3)c(C)c2)c(OC)c1OC | -23
Cc1oc(-c2cccc(C(F)(F)F)c2)nc1CN(C)Cc1cnc(N)nc1 | -2
CCCc1nc(C(=O)N2CCCC(c3n[nH]c(=O)n3CC)C2)cs1 (stereo not drawn) | -4
SMILES | Tg IFNy HTS
CCCCC(=O)OCC(=O)[C@]1(O)Cc2c(O)c3c(c(O)c2[C@@H](O[C@H]2C[C@H](NC(=O)C(F)(F)F)[C@H](O)[C@H](C)O2)C1)C(=O)c1c(OC)cccc1C3=O | -73*
Cc1cc(C)cc(Sc2ccc3nnc(-c4ccccc4)n3n2)c1 | -82*
Cc1oc(-c2ccc(C(=O)NCCN3CCCC3)cc2)nc1CN1CCN(c2ccccc2)CC1 | -76*
Cc1cc(OC(C(=O)O)c2ccccc2)c2c(C)c(Cc3ccccc3)c(=O)oc2c1 (stereo not drawn) | 8
CCCc1cnc(-c2ccc(C(C)N3CCOCC3)cc2)nc1 (stereo not drawn) | 0
CN(C(=O)C(C)(C)Oc1cc(C(F)(F)F)n(C)n1)c1ccccc1 | 4
CC1CCN(S(=O)(=O)c2ccc3c(c2)CCC(=O)N3CC(=O)Nc2ccc3c(c2)OCO3)CC1 | -18
Cn1nccc1C(=O)N1C[C@H]2OC(=O)N(CCc3cccc(Cl)c3)[C@H]2C1 | -38
O=C(Nc1cccc2c1CCCC2)C1CCN(C(=O)NCc2ccccc2)CC1 | 51
O=S(=O)(Oc1ccc(Cl)cc1)c1csc(C(F)(F)F)c1-c1ccccc1 | -26
CCc1ccc(CN2C[C@H](N3CCOCC3)C3OCCCC32)o1 (stereo partly drawn) | -29
CCN1C(=O)CCc2cc(NS(=O)(=O)c3ccccc3Cl)ccc21 | 28
Cc1oc(-c2ccc(NC(=O)c3ccccc3Br)cc2)nc1Cn1cccn1 | -94*
CCN(CC)c1ncnc2c1cnn2CC(=O)N1CCN(c2ccccn2)CC1 | 156
CCNC(=O)c1ccc(-c2ccccc2OCC)s1 | -67
CCN(CC)C(=O)c1cc(=O)n(CC(=O)Nc2cc(Cl)ccc2C)c2ccccc12 | 2
CC(=O)N1CCN(c2nc(C)cc(C)n2)CC1 | 17
CCc1noc(C)c1C(=O)NCc1cnn2ccccc12 | -8
O=C(Nc1ccccc1)Nc1ccc(-n2ccc(C(F)(F)F)n2)cc1 | -81*
CN1C(=O)c2cc(NC(=O)Nc3cccc(C#N)c3)ccc2OC[C@H]2O[C@@H](CC(=O)NCc3ccc(Cl)cc3)CC[C@@H]21 | -5
COc1ccc(-c2nc(CN3CCN(Cc4cc(=O)oc5cc(C)ccc45)CC3)c(C)o2)cc1 | -9
O=C(C1CCCC1)N1CC2(C1)[C@@H](c1ccccc1)[C@H](CO)N2Cc1ccc(Cl)cc1 | -5
O=C(C1CCC1)N1CCc2c([nH]c3ccccc23)C1c1ccc(Cl)cc1 (stereo not drawn) | -40
CCN1c2cc(C)ccc2-n2cccc2C12CCN(C(=O)c1ccc(OC)cc1)CC2 | -90*
COc1ccc(-c2nc3c(s2)CN(S(=O)(=O)c2cccc(Cl)c2)CC3)cc1 | 0
Cc1ccc(-c2coc(-c3ccc(NS(=O)(=O)c4ccc(C(C)(C)C)cc4)cc3)n2)c(C)c1 | -38
